Experimental data from PubChem BioAssay AID1159580 (chemical genetic matrix, 2015).
Screen size: about 5,500 compounds; about 2,000 (36%) were called active. Another 18% or so got no clear call; they are omitted. Cut-off read from the data, not from the text of the source: active = normalized growth mostly below about 0.91 (no sharp cut-off); inconclusive = no clear call, values can overlap the other calls; inactive = mostly above about 0.92. The list shows a part of the results.

Assay: chemical genetic growth profiling, strain panel (AID 1159580);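 note: tested at 20 µM; growth read once vehicle control cultures reached saturation at 30 °C; 1 = growth at the plate median or of vehicle wells; lower values mean less growth of the strain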
Conditions: growth OD

Measured: normalized growth

NCC(CC(=O)O)c1ccc(Cl)s1 (stereo unspecified)
inactive: S. cerevisiae deletion strains, locus YAL013W, strain DEP1, stronger effect = lower value 0.991 | S. cerevisiae deletion strains, locus YBR021W, strain FUR4, stronger effect = lower value 0.96 | S. cerevisiae deletion strains, locus YBR229C, strain ROT2, stronger effect = lower value 0.99 | S. cerevisiae deletion strains, locus YCL029C, strain bik1, stronger effect = lower value 0.985 | S. cerevisiae deletion strains, locus YDL035C, strain GPR1, stronger effect = lower value 0.994 | S. cerevisiae deletion strains, locus YDL074C, strain BRE1, stronger effect = lower value 1.02 | S. cerevisiae deletion strains, locus YDL101C, strain DUN1, stronger effect = lower value 0.992 | S. cerevisiae deletion strains, locus YDL134C, strain PPH21, stronger effect = lower value 0.982 | S. cerevisiae deletion strains, locus YDL185W, strain tfp1, stronger effect = lower value 0.978 | S. cerevisiae deletion strains, locus YDL192W, strain arf1, stronger effect = lower value 0.987 | S. cerevisiae deletion strains, locus YDR101C, strain arx1, stronger effect = lower value 0.998 | S. cerevisiae deletion strains, locus YDR150W, strain NUM1, stronger effect = lower value 1 | S. cerevisiae deletion strains, locus YDR162C, strain NBP2, stronger effect = lower value 1.03 | S. cerevisiae deletion strains, locus YDR318W, strain mcm21, stronger effect = lower value 0.968 | S. cerevisiae deletion strains, locus YDR388W, stronger effect = lower value 0.99 | S. cerevisiae deletion strains, locus YDR502C, strain sam2, stronger effect = lower value 0.996 | S. cerevisiae deletion strains, locus YEL061C, strain CIN8, stronger effect = lower value 0.994 | S. cerevisiae deletion strains, locus YER110C, stronger effect = lower value 0.979 | S. cerevisiae deletion strains, locus YER155C, strain BEM2, stronger effect = lower value 1 | S. cerevisiae deletion strains, locus YER167W, strain BCK2, stronger effect = lower value 0.973 | S. cerevisiae deletion strains, locus YGL078C, strain dbp3, stronger effect = lower value 0.995 | S. cerevisiae deletion strains, locus YGL086W, strain mad1, stronger effect = lower value 0.958 | S. cerevisiae deletion strains, locus YGL248W, strain PDE1, stronger effect = lower value 0.987 | S. cerevisiae deletion strains, locus YGR078C, strain PAC10, stronger effect = lower value 0.994 | S. cerevisiae deletion strains, locus YGR135W, strain pre9, stronger effect = lower value 0.974 | S. cerevisiae deletion strains, locus YGR229C, strain SMI1, stronger effect = lower value 0.958 | S. cerevisiae deletion strains, locus YGR252W, strain gcn5, stronger effect = lower value 0.926 | S. cerevisiae deletion strains, locus YHR030C, strain SLT2, stronger effect = lower value 0.989 | S. cerevisiae deletion strains, locus YHR079C, strain IRE1 (second series), stronger effect = lower value 0.992 | S. cerevisiae deletion strains, locus YHR094C, strain hxt1, stronger effect = lower value 0.991 | S. cerevisiae deletion strains, locus YHR129C, strain ARP1, stronger effect = lower value 0.99 | S. cerevisiae deletion strains, locus YHR200W, strain rpn10, stronger effect = lower value 0.978 | S. cerevisiae deletion strains, locus YIL066C, strain RNR3, stronger effect = lower value 0.979 | S. cerevisiae deletion strains, locus YIL073C, strain SPO22, stronger effect = lower value 0.959 | S. cerevisiae deletion strains, locus YIL125W, strain kgd1, stronger effect = lower value 1.01 | S. cerevisiae deletion strains, locus YIR030C, strain dcg1, stronger effect = lower value 0.993 | S. cerevisiae deletion strains, locus YJL095W, strain BCK1, stronger effect = lower value 0.991 | S. cerevisiae deletion strains, locus YJL134W, strain LCB3, stronger effect = lower value 0.989 | S. cerevisiae deletion strains, locus YJL168C, strain set2, stronger effect = lower value 0.996 | S. cerevisiae deletion strains, locus YJL187C, strain SWE1 (second series), stronger effect = lower value 0.999 | S. cerevisiae deletion strains, locus YJR043C, strain POL32, stronger effect = lower value 0.964 | S. cerevisiae deletion strains, locus YJR075W, strain HOC1, stronger effect = lower value 1.06 | S. cerevisiae deletion strains, locus YKL009W, strain mrt4, stronger effect = lower value 1 | S. cerevisiae deletion strains, locus YKL068W, stronger effect = lower value 0.989 | S. cerevisiae deletion strains, locus YKL085W, strain MDH1 (second series), stronger effect = lower value 1.02 | S. cerevisiae deletion strains, locus YKL085W, strain MDH1, stronger effect = lower value 1.02 | S. cerevisiae deletion strains, locus YKL190W, strain CNB1, stronger effect = lower value 0.997 | S. cerevisiae deletion strains, locus YKR001C, strain vps1, stronger effect = lower value 0.947 | S. cerevisiae deletion strains, locus YLR039C, strain RIC1, stronger effect = lower value 1.01 | S. cerevisiae deletion strains, locus YLR058C, strain SHM2, stronger effect = lower value 0.985 | S. cerevisiae deletion strains, locus YLR102C, strain apc9, stronger effect = lower value 0.998 | S. cerevisiae deletion strains, locus YLR262C, strain YPT6, stronger effect = lower value 1.03 | S. cerevisiae deletion strains, locus YLR268W, strain sec22, stronger effect = lower value 0.988 | S. cerevisiae deletion strains, locus YLR330W, strain CHS5, stronger effect = lower value 0.993 | S. cerevisiae deletion strains, locus YLR342W, strain FKS1 (second series), stronger effect = lower value 0.978 | S. cerevisiae deletion strains, locus YLR371W, strain rom2, stronger effect = lower value 0.986 | S. cerevisiae deletion strains, locus YLR418C, strain cdc73, stronger effect = lower value 0.914 | S. cerevisiae deletion strains, locus YML016C, strain PPZ1, stronger effect = lower value 0.984 | S. cerevisiae deletion strains, locus YML032C, strain rad52, stronger effect = lower value 0.963 | S. cerevisiae deletion strains, locus YML124C, strain tub3, stronger effect = lower value 0.979 | S. cerevisiae deletion strains, locus YMR078C, strain ctf18, stronger effect = lower value 0.989 | S. cerevisiae deletion strains, locus YMR223W, strain ubp8, stronger effect = lower value 0.958 | S. cerevisiae deletion strains, locus YMR263W, strain SAP30, stronger effect = lower value 1.01 | S. cerevisiae deletion strains, locus YMR307W, strain GAS1, stronger effect = lower value 0.959 | S. cerevisiae deletion strains, locus YNL067W, strain RPL9B, stronger effect = lower value 1.02 | S. cerevisiae deletion strains, locus YNL128W, strain TEP1, stronger effect = lower value 1.02 | S. cerevisiae deletion strains, locus YNL153C, strain GIM3, stronger effect = lower value 1.02 | S. cerevisiae deletion strains, locus YNL233W, strain BNI4, stronger effect = lower value 0.989 | S. cerevisiae deletion strains, locus YNL250W, strain rad50, stronger effect = lower value 0.995 | S. cerevisiae deletion strains, locus YNL271C, strain bni1, stronger effect = lower value 0.988 | S. cerevisiae deletion strains, locus YNL298W, strain CLA4, stronger effect = lower value 0.988 | S. cerevisiae deletion strains, locus YNL307C, strain MCK1, stronger effect = lower value 0.954 | S. cerevisiae deletion strains, locus YNL322C, strain KRE1, stronger effect = lower value 0.999 | S. cerevisiae deletion strains, locus YNR052C, strain pop2, stronger effect = lower value 0.981 | S. cerevisiae deletion strains, locus YOL006C, strain TOP1, stronger effect = lower value 0.973 | S. cerevisiae deletion strains, locus YOL012C, strain htz1 1.87 | S. cerevisiae deletion strains, locus YOL147C, strain pex11, stronger effect = lower value 0.998 | S. cerevisiae deletion strains, locus YOR061W, strain CKA2, stronger effect = lower value 0.997 | S. cerevisiae deletion strains, locus YOR069W, strain VPS5, stronger effect = lower value 0.983 | S. cerevisiae deletion strains, locus YOR136W, strain idh2, stronger effect = lower value 0.981 | S. cerevisiae deletion strains, locus YOR144C, strain elg1, stronger effect = lower value 0.987 | S. cerevisiae deletion strains, locus YOR184W, strain ser1, stronger effect = lower value 0.94 | S. cerevisiae deletion strains, locus YOR316C, strain cot1, stronger effect = lower value 0.992 | S. cerevisiae deletion strains, locus YPL055C, strain LGE1, stronger effect = lower value 1.05 | S. cerevisiae deletion strains, locus YPL241C, strain CIN2, stronger effect = lower value 0.993 | S. cerevisiae deletion strains, locus YPR119W, strain clb2, stronger effect = lower value 0.994 | S. cerevisiae deletion strains, locus YPR141C, strain kar3, stronger effect = lower value 0.982 | S. cerevisiae deletion strains, locus YPR163C, strain tif3, stronger effect = lower value 0.991 | S. cerevisiae deletion strains, locus YPR167C, strain met16, stronger effect = lower value 0.99 | S. cerevisiae deletion strains, strain wtn01, stronger effect = lower value 0.988 | S. cerevisiae strains, strain wild type, stronger effect = lower value 0.979
